Seven molecules from PubChem BioAssay can be followed below.

Each structure is given as a SMILES string. The source made the active and inactive calls.

The test system of assay [1] is Plasmodium falciparum Sir2 (PF13_0152, Sir2A). Put plainly: Plasmodium falciparum Sir2A binding compounds – biochemical, small-molecule microarray, 635 nm fluorescence, primary screen (AID 1098).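 Also: score merges spot fluorescence intensity with its signal-to-noise ratio.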 Conditions: fluorescence 635 nm, higher = more signal.
The nature of assay [2]: probe aDKK1 binding to arrayed compounds – biochemical, biotinylated probe, 635/667 nm fluorescence, primary screen (AID 1099).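 Also: score merges 667nm spot fluorescence with signal to noise across triplicate slides.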 As to conditions: small-molecule microarray, higher = more signal.
The nature of assay [3]: probe aCHRDL2 binding to arrayed compounds – biochemical, biotinylated probe, 635/667 nm fluorescence, primary screen (AID 1100). As to conditions: small-molecule microarray, higher = more signal.
Assay [4] in a line: change in splice reporter luminescence, either direction, cell-based, HEK293, spliceosome inhibition project, primary screen (AID 1101).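 Also: HEK293 cells carrying a splicing-competent luciferase reporter gene; test concentration not given here.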 As to conditions: HEK293 splicing luciferase reporter, 24 h, higher = more signal, called active from +8 up or from −8 down. On the technique in general: A reporter such as luciferase makes a cellular process visible.
The target in assay [5] is Fibroblast growth factor 10 (Homo sapiens) (UniProt O15520). Put plainly: compounds binding fibroblast growth factor 10 – biochemical, small-molecule microarray, 635 nm fluorescence, primary screen (AID 1102). As to conditions: FGF10 binding, fluorescence 635 nm, higher = more signal.
The subject of assay [6] is glycogen synthase kinase-3 (GSK3A per assay name; protocol says GSK3B). Put plainly: compounds binding glycogen synthase kinase-3 – biochemical, small-molecule microarray, 635 nm fluorescence, GSK3A, primary screen (AID 1103). Also: the record names both GSK3A and GSK3B. Conditions: fluorescence 635 nm, higher = more signal.
The target of assay [7] is Epidermal growth factor receptor (Homo sapiens) (UniProt P00533). Put plainly: compounds binding epidermal growth factor receptor – biochemical, small-molecule microarray, 635 nm fluorescence, primary screen (AID 1104).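 Also: score merges 667 nm emission intensity with spot signal to noise over triplicate slides.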 Conditions: EGFR binding, higher = more signal.
Assay [8] deals with Follistatin-related protein 3 (Homo sapiens) (UniProt O95633). The assay is described as follows: compounds binding follistatin-related protein 3 – biochemical, small-molecule microarray, 635 nm fluorescence, primary screen (AID 1105).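 Also: score merges emission near 667 nm and signal to noise per printed spot across three slides.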 Conditions: FSTL3 binding, higher = more signal.
Assay [9] addresses Dickkopf-related protein 1 (Homo sapiens) (UniProt O94907). The assay is described as follows: small molecules binding DKK1 protein – biochemical, small-molecule microarray, 635 nm fluorescence scan, primary screen (AID 1106).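 Also: score merges emission near 667 nm with signal to noise over three replicate slides.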 As to conditions: higher = more signal.
Assay [10] deals with Inhibin beta A chain (activin A). Put plainly: small molecules binding activin A – biochemical, small-molecule microarray, 635 nm fluorescence scan, primary screen (AID 1107).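 Also: mouse activin A protein probed at 4.33 µg/mL on printed slides; score merges bound-protein fluorescence near 667 nm with spot signal-to-noise.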 As to conditions: INHBA, higher = more signal.
The test system of assay [11] is Human papillomavirus type 1a protein E7 (residues 44-93). The assay is described as follows: small molecules binding HPV E7 44-93 – biochemical, small-molecule microarray, residues 44-93, 635 nm fluorescence, primary screen (AID 1108).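 Also: E7 fragment applied at 1 µg/mL in TBST for 1 h at 4 C; score combines spot fluorescence with its signal to noise ratio.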 Conditions: fluorescence 635 nm, higher = more signal.
The nature of assay [12]: hepatitis C replication reporter changes, two-sided – Huh7 cells, luciferase reporter, HCV replication inhibitor project, primary screen (AID 1109).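 Also: huh7 hepatoma cells harbouring a luciferase neomycin HCV replicon reporter; luciferase luminescence as measure of HCV replicon replication; test concentration not given here.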 Conditions: Huh7 HCV replicon luciferase reporter, 48 h; higher = more signal.
The target in assay [13] is Left-right determination factor 2 (Homo sapiens) (UniProt O00292). The assay is described as follows: small molecules binding LEFTY2 protein – biochemical, small-molecule microarray, 635 nm fluorescence scan, primary screen (AID 1110). As to conditions: higher = more signal.
In assay [14] the target is Calmodulin-1 (Homo sapiens) (UniProt P0DP23). Put plainly: small molecules binding calmodulin-1 with EGTA – biochemical, small-molecule microarray, Cy5-labelled CALM1, profiling panel (AID 1111).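 Also: labelled calmodulin applied in Tris saline Tween buffer holding calcium plus EGTA and DTT.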 Conditions: Cy5-CALM1 binding fluorescence, higher = more signal.
Assay [15] has the same target. Put plainly: small molecules binding Ca-loaded calmodulin-1 – biochemical, small-molecule microarray, Cy5-labelled CALM1, plus calcium, artefact control for SMM control-protein annotation, profiling panel (AID 1112).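 Also: score merges spot fluorescence with signal to noise from triplicate slides.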 Conditions: Cy5-CALM1 binding fluorescence, higher = more signal.
The nature of assay [16]: probe aWnt5a binding to arrayed compounds – biochemical, biotinylated probe, 635/667 nm fluorescence, primary screen (AID 1113).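 Also: score merges 667 nm fluorescence intensity with signal-to-noise per printed feature.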 Conditions: small-molecule microarray, higher = more signal.
Assay [17] is described as follows: probe aShh binding to arrayed compounds – biochemical, biotinylated probe, 635/667 nm fluorescence, primary screen (AID 1114).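 Also: probe is biotin-labelled aShh protein from a stem cell growth factor screen; measures binding of labelled protein to compounds printed on the slide; score merges feature fluorescence at 667 nm with signal-to-noise.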 Conditions: small-molecule microarray, higher = more signal.
The nature of assay [18]: probe aNog binding to arrayed compounds – biochemical, biotinylated probe, 635/667 nm fluorescence, primary screen (AID 1115).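 Also: probe is biotinylated aNog protein used at 0.15 µg/mL for 1 h at 4 C; z-score combines 667 nm fluorescence of each spot with its signal to noise.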 As to conditions: small-molecule microarray, higher = more signal.
In assay [19] the target is Torsin-1A-interacting protein 1 (Homo sapiens) (UniProt Q5JTV8). The assay is described as follows: compound microarray binding of lysate hLAP1 – cell lysate, small-molecule microarray, COS7 lysate, 635/667 nm fluorescence, primary screen (AID 1116). As to conditions: 635 nm fluorescence, higher = more signal.
In assay [20] the target is Alpha-bungarotoxin (Bungarus multicinctus) (UniProt P60615). Put plainly: compounds binding labelled alpha-BTX control protein – biochemical, small-molecule microarray, Alexa647 label, 635/667 nm fluorescence, artefact control for SMM control protein annotation, profiling panel (AID 1117). Conditions: alpha-BTX-A647 binding fluorescence, higher = more signal.
Chain of Alpha-bungarotoxin (Bungarus multicinctus) (P60615 whole entry, looked up): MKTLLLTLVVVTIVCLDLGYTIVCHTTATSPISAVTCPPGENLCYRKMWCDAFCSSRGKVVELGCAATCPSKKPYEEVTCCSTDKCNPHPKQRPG

Chain of Torsin-1A-interacting protein 1 (Homo sapiens) (Q5JTV8 whole entry, looked up): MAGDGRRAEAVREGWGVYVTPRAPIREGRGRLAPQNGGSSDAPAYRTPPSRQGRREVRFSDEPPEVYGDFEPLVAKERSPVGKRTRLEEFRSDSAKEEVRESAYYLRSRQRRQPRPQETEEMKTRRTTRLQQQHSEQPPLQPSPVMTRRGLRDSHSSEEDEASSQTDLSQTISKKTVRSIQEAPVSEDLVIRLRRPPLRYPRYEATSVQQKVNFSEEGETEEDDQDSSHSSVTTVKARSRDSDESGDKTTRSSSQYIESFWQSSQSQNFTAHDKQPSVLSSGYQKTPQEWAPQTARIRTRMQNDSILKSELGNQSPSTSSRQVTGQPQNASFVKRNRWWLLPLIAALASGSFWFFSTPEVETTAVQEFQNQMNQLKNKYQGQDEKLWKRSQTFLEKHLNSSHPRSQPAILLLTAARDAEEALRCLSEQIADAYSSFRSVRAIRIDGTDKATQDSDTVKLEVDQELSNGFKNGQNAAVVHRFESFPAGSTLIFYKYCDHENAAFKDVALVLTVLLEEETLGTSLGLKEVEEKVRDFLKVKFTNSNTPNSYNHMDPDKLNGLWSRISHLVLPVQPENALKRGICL
Chain of Dickkopf-related protein 1 (Homo sapiens) (O94907 whole entry, looked up): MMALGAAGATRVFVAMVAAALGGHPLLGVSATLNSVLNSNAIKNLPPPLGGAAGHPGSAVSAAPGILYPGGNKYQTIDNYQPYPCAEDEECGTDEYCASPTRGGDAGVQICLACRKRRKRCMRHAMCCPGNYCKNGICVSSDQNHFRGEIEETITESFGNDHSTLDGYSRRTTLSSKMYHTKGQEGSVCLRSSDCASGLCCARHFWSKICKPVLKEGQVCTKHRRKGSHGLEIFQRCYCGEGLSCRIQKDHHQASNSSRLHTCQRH
Chain of Follistatin-related protein 3 (Homo sapiens) (O95633 whole entry, looked up): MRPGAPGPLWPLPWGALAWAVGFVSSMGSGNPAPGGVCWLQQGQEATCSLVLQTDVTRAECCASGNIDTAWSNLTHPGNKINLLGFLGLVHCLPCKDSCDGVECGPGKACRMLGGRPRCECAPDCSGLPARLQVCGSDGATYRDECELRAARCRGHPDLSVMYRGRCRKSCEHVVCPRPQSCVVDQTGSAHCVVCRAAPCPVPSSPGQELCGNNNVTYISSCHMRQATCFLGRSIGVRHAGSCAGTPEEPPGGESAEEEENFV
Chain of Left-right determination factor 2 (Homo sapiens) (O00292 whole entry, looked up): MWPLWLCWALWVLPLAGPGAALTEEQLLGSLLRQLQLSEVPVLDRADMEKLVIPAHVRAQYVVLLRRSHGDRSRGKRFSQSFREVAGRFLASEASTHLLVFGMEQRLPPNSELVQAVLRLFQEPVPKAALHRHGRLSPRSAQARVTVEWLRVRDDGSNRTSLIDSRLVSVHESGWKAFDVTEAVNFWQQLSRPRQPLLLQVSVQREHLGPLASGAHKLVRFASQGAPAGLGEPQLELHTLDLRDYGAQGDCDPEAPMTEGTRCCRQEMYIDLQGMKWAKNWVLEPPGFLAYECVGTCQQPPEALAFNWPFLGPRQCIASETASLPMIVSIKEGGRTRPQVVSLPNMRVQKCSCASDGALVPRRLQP
Chain of Epidermal growth factor receptor (Homo sapiens) (P00533 whole entry, looked up): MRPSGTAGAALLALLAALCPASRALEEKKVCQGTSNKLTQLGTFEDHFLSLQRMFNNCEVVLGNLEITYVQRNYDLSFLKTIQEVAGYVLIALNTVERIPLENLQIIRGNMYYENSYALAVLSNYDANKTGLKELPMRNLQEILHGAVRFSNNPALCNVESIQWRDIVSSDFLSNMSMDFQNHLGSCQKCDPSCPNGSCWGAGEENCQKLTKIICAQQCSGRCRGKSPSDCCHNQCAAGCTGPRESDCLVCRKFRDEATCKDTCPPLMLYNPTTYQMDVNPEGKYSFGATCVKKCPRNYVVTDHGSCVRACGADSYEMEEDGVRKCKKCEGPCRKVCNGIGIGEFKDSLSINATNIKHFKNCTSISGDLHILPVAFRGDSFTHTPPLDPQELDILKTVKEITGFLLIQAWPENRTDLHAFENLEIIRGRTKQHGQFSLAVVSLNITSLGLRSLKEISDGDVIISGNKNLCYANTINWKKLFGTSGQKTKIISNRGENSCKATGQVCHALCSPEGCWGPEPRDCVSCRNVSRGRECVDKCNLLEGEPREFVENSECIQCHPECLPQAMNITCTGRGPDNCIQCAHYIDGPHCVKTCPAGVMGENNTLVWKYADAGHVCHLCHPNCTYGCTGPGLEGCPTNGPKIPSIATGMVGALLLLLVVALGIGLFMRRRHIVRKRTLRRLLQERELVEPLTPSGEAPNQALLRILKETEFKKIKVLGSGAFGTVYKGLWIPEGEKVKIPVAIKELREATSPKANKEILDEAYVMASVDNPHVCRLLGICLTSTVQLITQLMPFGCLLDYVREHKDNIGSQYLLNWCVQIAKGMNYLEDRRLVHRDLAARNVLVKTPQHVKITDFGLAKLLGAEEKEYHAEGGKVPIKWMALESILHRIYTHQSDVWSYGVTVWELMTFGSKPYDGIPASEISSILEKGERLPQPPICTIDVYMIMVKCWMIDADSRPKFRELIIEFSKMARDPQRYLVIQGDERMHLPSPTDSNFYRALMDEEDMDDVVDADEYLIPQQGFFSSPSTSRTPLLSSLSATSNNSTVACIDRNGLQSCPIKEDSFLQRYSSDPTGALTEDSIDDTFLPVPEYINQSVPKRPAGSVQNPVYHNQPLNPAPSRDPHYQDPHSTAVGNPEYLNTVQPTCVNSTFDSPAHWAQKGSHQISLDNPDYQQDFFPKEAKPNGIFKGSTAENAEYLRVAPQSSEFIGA
Chain of Fibroblast growth factor 10 (Homo sapiens) (O15520 whole entry, looked up): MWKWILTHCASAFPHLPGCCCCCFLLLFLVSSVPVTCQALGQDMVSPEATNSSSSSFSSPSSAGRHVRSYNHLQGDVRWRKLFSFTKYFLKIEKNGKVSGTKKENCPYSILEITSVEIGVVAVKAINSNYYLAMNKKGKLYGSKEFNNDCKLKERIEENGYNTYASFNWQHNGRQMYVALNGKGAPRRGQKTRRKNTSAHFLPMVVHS

Take `O=C(NCc1ccccc1)[C@@H]1c2ccccc2C(=O)N(Cc2cc(C(F)(F)F)cc(C(F)(F)F)c2)[C@H]1c1ccc(CO)cc1`: the composite z-score in [1] was 0.569; in assay [2], 0.0477; in assay [3], 0.184; in assay [5], 1.13; in assay [6] it was 1.25; in assay [7], 0.171. Further, the composite z-score in [8] was determined as 1.04; in assay [9], 0.517; in assay [10], 0.277; in assay [11], 1.38; in [13], 0.446; in [14], 0.288. Besides, the composite z-score was -0.823 in [15]; 0.0257 in assay [16]; -0.0011 in assay [17]; -0.213 in assay [18]; 0.517 in assay [19]; 0.556 in assay [20]. The z-score in assay [4] was 0.000819 (inactive); in assay [12], 0.0626.
On to `N#Cc1ccc(-c2cccc(=O)o2)cc1`, for which the composite z-score in [1] was 0.306; in assay [2], -0.269; in [3], -0.0642; in assay [5] it was 0.219; in assay [6], 0.441; in assay [7] it was 0.506. The composite z-score was 0.345 in assay [8]; 0.0771 in assay [9]; 0.254 in assay [10]; 0.561 in [11]; 0.0266 in [13]; -0.179 in assay [14]. The composite z-score in assay [15] was -0.564; in assay [16], -0.0383; in [17] it was -0.349; in assay [18], 0.119; in [19], -0.102; in assay [20], 0.26. Moreover, the z-score in assay [4] is 0.862 (inactive); in assay [12] it was -0.0585.
Turning to `C=CCC(OC(C)=O)[C@@H]1[C@@H](N(Cc2cc3ccccc3o2)C(=O)Cc2ccc(OC)cc2)c2cc(OCCCO)ccc2N1C(=O)c1ccc2ccccc2n1` (stereo not given in full), the composite z-score was 0.0682 in [1]; 0.0671 in assay [2]; 0.393 in [3]; 0.116 in [5]; 0.0115 in assay [6]; 0.357 in assay [7]. Moreover, the composite z-score was 0.367 in [8]; 0.0467 in assay [9]; 1.42 in assay [10]; -0.329 in assay [11]; 0.0809 in [13]; -0.154 in assay [14]. Moreover, the composite z-score in assay [15] was -0.292; in assay [16], 0.0573; in assay [17] it was -0.0362; in [18], -0.0381; in [19], 0.461; in assay [20] it was 1.08. Moreover, the z-score is -0.536 (inactive) in [4] and -0.814 in assay [12].
Regarding `CC(C)NC(=O)[C@@H]1c2ccccc2C(=O)N(Cc2ccccc2C(F)(F)F)[C@H]1c1ccc(CO)cc1`, the composite z-score was 1.68 in assay [1]; 1.35 in assay [2]; 0.218 in assay [3]; 0.697 in assay [5]; -0.295 in assay [6]; -0.08 in [7]. In addition, the composite z-score in assay [8] is 0.147; in [9] it was -0.393; in assay [10], -0.349; in [11], 0.464; in [13], -1.27; in assay [14], -0.588. Moreover, the composite z-score was -0.721 in [15]; 0.4 in assay [16]; 0.0649 in [17]; -1.04 in assay [18]; 0.0048 in [19]; -0.198 in assay [20]. The z-score was 0.438 (inactive) in assay [4] and -0.692 in assay [12].
Take `C=C(CCCC)/C(=C/C[C@H](OC(C)=O)c1cccc(OCCO)c1)c1cnc2ccccc2c1`: the composite z-score in [1] was 0.989; in assay [2] it was -0.149; in assay [3], -0.0497; in assay [5], -0.252; in [6], -0.31; in assay [7], 0.228. For the same molecule, the composite z-score in [8] is 0.234; in assay [9], 0.0193; in assay [10] it was 1.83; in [11], -0.114; in assay [13] it was -0.234; in [14] it was -0.437. In addition, the composite z-score is -0.896 in [15]; -0.0684 in [16]; 0.0723 in assay [17]; 0.0664 in assay [18]; 0.558 in assay [19]; 0.387 in assay [20]. For the same molecule, the z-score in [4] was -0.142 (inactive); in assay [12], -2.3.
As to `CC1CC/C=C\[C@H]2OC34C=CCN(c5ccc6ccccc6c5)C(=O)[C@H]3N(C(C)CO)C(=O)[C@@H]4C2C(=O)O1` (stereo not given in full), the composite z-score was 1.38 in [1]; -0.087 in assay [2]; 0.404 in [3]; -0.83 in [5]; -1.36 in assay [6]; -0.975 in assay [7]. For the same molecule, the composite z-score in assay [8] was -1.04; in assay [9] it was -0.591; in assay [10] it was 0.265; in [11] it was -1.11; in [13] it was -0.82; in assay [14], -0.69. Also, the composite z-score was -0.607 in assay [15]; -0.146 in [16]; -0.291 in assay [17]; -0.21 in [18]; -0.26 in [19]; -0.758 in assay [20]. Besides, the z-score in [4] was 0.0493 (inactive); in [12], -0.942.
For the molecule `COCCOC(=O)N1C(=O)[C@@]2(c3cc(C#CCC(C(=O)OC)C(=O)OC)ccc31)[C@H](C(=O)Nc1nc3ccccc3s1)[C@H]1C(=O)O[C@H](c3ccccc3)[C@H](c3ccccc3)N1[C@@H]2c1ccc(OCCO)cc1`, the composite z-score in assay [1] worked out at 0.659; in assay [2] it was 0.0831; in [3], 0.164; in assay [5], 1.48; in assay [6], 1.32; in assay [7] it was 1.03. Moreover, the composite z-score in assay [8] came out at 1; in assay [9] it was 1.04; in assay [10] it was 0.286; in assay [11], 0.783; in assay [13], 1.21; in [14] it was 1.34. For the same molecule, the composite z-score in assay [15] is -0.21; in assay [16] it was 0.0377; in assay [17], 0.0043; in [18], -0.0242; in [19], 1.38; in assay [20], 0.752. Besides, the z-score in assay [4] was 0.0491 (inactive); in [12] it was -2.03.
